# Data published in PubChem BioAssay (Tox21).
# Several values for one entry are separate records, joined by “and”; a condition that tells them apart may be missing. Equal values may be shown once. Records with an inconclusive call do not appear. Where a structure was tested more than once in an assay, its records may differ in their call. Activity calls are given as the source filed them. Calls follow the shape of the dose curve; as a rule, active = well fitted cell-killing curve with a large enough effect in the repeat runs; inconclusive = weak or mixed curves; inactive = no such curve, though single readings can be large or run the other way. Starred links: 1 amine or outer side, 2 acyl side, 3 side chain; linkers in the order of their positions; H or OH if unused. Positions of bridges follow the written chain, without caps; N, C: chain ends. Non-standard residues stand in square brackets, D forms with d. Residues, ends and D or L forms follow the SMILES beside them. Chains are numbered I, II in the order given. Actinocin(9to1) = Cc1c2oc3c(C)ccc(C(=O)[*:1])c3nc-2c(C(=O)[*:2])c(N)c1=O; NMeV = CN[C@H](C(=O)O)C(C)C; Sar = CNCC(=O)O
# Assay: qHTS assay to identify small molecule agonists of the peroxisome proliferator-activated receptor delta (PPARd) signaling pathway - cell viability counter screen (AID 743211); also: nearly all actives have a fitted effect of over 55% in size
# Conditions: PPARd-bla HEK293H viability, CellTiter-Glo luminescence, 17 h; series mostly up to 62.6 µM; activity change, negative = cytotoxicity: at the top concentration
# From the text: U.S. Tox21 Program National Center for Advancing Translational Sciences [NCATS] NIH Chemical Genomics Center [NCGC] U.S. Environmental Protection Agency [EPA] National Institutes of Environmental Health Sciences [NIEHS] National Toxicology Program [NTP] U.S. Food and Drug Administration [FDA] Tox21 Assay Overview: The peroxisome proliferator-activated receptors (PPARs) are lipid-activated transcription factors of the nuclear receptor superfamily with three distinct subtypes namely PPAR alpha, PPAR delta (PPARd) and PPAR gamma. All these subtypes heterodimerizes with Retinoid X receptor (RXR) and have different physiological functions. […] To identify the compounds that activate PPAR-delta signaling, GeneBLAzer PPAR delta UAS-bla HEK293H cell line (Invitrogen, Carlsbad, CA, USA) containing a beta-lactamase reporter gene under the control of an Upstream Activator Sequence (UAS) was used to screen the Tox21 compound library. The cytotoxicity of the Tox21 compound library against the PPARd-bla cell line was tested in parallel by measuring the cell viability using CellTiter-Glo assay (Promega, Madison, WI) in the same wells.
# Tox21 Assay Protocol Summary: PPARd-bla cells were dispensed at 3000 cells/6uL/well in 1536-well black wall/clear bottom plates using a Multidrop Combi (Thermo Fisher Scientific, Waltham, MA) dispenser. After the assay plates were incubated at 37 C and 5% CO2 for 5 h, 23 nL of compounds dissolved in DMSO, positive controls or DMSO only was transferred to the assay plate by a Pintool station (Kalypsys, San Diego, CA). The assay plates were incubated at 37C for 17 h. After 1 uL of LiveBLAzerTM B/G FRET substrate was added using a Bioraptr Flying Reagent Dispenser (FRD) workstation (Beckman Coulter, Indianapolis, IN, USA), the plates were incubated at room temperature for 2 h, and fluorescence intensity was measured by an Envision plate reader (PerkinElmer, Shelton, CT). For cell viability readout that measures cytotoxicity, 3 ul/well of CellTiter-Glo reagent was added into the assay plates using a Bioraptr FRD. After 30 min incubation at room temperature, the luminescence intensity in the plates was measured using a ViewLux plate reader (PerkinElmer).
# % is scaled to controls: 0 for no effect and ±100 for the full control effect; potency is read from the fitted curve at half-maximal effect.
Compound,Potency,"activity change, negative = cytotoxicity"
COc1ccc(COC(C)=O)cc1,inactive,–
Cc1ccc(S(=O)(=O)Oc2ccc(N=Nc3ccc(-c4ccc(N=Nc5c(O)ccc6cc(S(=O)(=O)O)cc(S(=O)(=O)O)c56)c(C)c4)cc3C)cc2)cc1,inactive,–
COC(=O)/C=C/c1ccccc1,–,-1.11% (inactive)
CN(C)c1ccc2nc3ccc(=[N+](C)C)cc-3sc2c1,9.39 µM (active) and 49 µM (active),–
CCOC(=O)C(C)C(C)=O (stereo not given),–,2.37% [at 81.1 µM] (inactive)
O=C(OCc1ccccc1)c1ccc(O)cc1,–,-8.56% (inactive)
CCCCC(CC)COC(=O)CC(C(=O)OCC(CC)CCCC)S(=O)(=O)O (stereo not given),37.4 µM (active) and 24.5 µM (active),–
O=C(O)c1cn(-c2ccc(F)cc2)c2cc(N3CCNCC3)c(F)cc2c1=O,–,8.86% [at 29.1 µM] (inactive)
Nc1cc(Cl)c(-c2cc(Cl)c(N)cc2Cl)cc1Cl,48.9 µM (active) and 43.6 µM (active),–
c1ccc2c(c1)-c1cccc3c1c-2cc1ccccc13,inactive,–
CC(C)(C)NCC(O)COc1ccccc1OCC1CCCO1 (stereo not given),–,-2.37% (inactive)
CC(=O)Nc1ccc(C(=O)CCl)cc1,inactive and 49 µM (active),–
CC[C@]1(O)C[C@@H]2CN(CCc3c([nH]c4ccccc34)[C@@](C(=O)OC)(c3cc4c(cc3OC)N(C)[C@H]3[C@@](O)(C(=O)OC)[C@H](OC(C)=O)[C@]5(CC)C=CCN6CC[C@]43[C@@H]65)C2)C1,–,-12.8% (inactive)
CC1COC(=O)O1 (stereo not given),–,-0.119% [at 81.1 µM] (inactive)
CN(C)c1ccc(C(=C2C=CC(=[N+](C)C)C=C2)c2ccccc2)cc1,347 nM (active) and 1.33 µM (active),–
c1ccc2cc3c(ccc4ccccc43)cc2c1,inactive,–
CC(C)CCCCCCc1ccc(O)cc1,35.3 µM (active),–
CC(C(O)c1ccc(O)cc1)N1CCC(Cc2ccccc2)CC1 (stereo not given),–,0.0301% (inactive)
O=C1CC2(CCCC2)CC(=O)N1CCCCN1CCN(c2ncccn2)CC1,–,-4.54% (inactive)
CCCCC/C=C/CC1CC(=O)OC1=O (stereo not given),–,4.16% (inactive)

Compound,Potency,"activity change, negative = cytotoxicity"
CC(C)C(=O)c1c(C(C)C)nn2ccccc12,–,-0.404% (inactive)
Cc1cccc2n[nH]nc12,inactive,–
O=C1OC2(c3ccc(O)cc3Oc3cc(O)ccc32)c2ccccc21,inactive,–
CO[Si](OC)(OC)c1ccccc1,–,1.77% (inactive)
CCCOC(=O)c1cc(O)c(O)c(O)c1,inactive,–
CNC1(C)C2CCC(C2)C1(C)C (stereo not given),–,-0.662% (inactive)
C=CC(=O)OCCCCCCOC(=O)C=C,49.6 µM (active),–
Cc1c(O)cccc1C(=O)N[C@@H](CSc1ccccc1)[C@H](O)CN1C[C@H]2CCCC[C@H]2C[C@H]1C(=O)NC(C)(C)C,7.56 µM (active) and 18.8 µM (active),–
CCc1cc(C(C)(C)C)c(O)c(C(C)(C)C)c1,inactive,–
Nc1ccc2cc3ccccc3cc2c1,inactive,–
CCCN[C@H]1CCc2nc(N)sc2C1,inactive,–
"Cc1c2oc3c(C)ccc(C(=O)N[C@@H]4C(=O)N[C@H](C(C)C)C(=O)N5CCC[C@H]5C(=O)N(C)CC(=O)N(C)[C@@H](C(C)C)C(=O)O[C@@H]4C)c3nc-2c(C(=O)N[C@@H]2C(=O)N[C@H](C(C)C)C(=O)N3CCC[C@H]3C(=O)N(C)CC(=O)N(C)[C@@H](C(C)C)C(=O)O[C@@H]2C)c(N)c1=O (I: T[dV]P[Sar][NMeV] / II: T[dV]P[Sar][NMeV]; ester I:1-I:C, II:1-II:C; linker I:N-II:N via Actinocin(9to1))",26.8 µM (active) and inactive,–
O=C(Cl)c1cccc(C(=O)Cl)c1,inactive,–
COc1cc(C(=S)N2CCOCC2)ccc1O,–,4.03% (inactive)
CCC[C@H](N[C@@H](C)C(=O)N1[C@H](C(=O)O)C[C@@H]2CCCC[C@@H]21)C(=O)OCC,–,1.56% (inactive)
CCCCCCCCCCCCCCCCCl,–,0.0838% [at 29.1 µM] (inactive)
CC1=C(C=O)C(C)(C)CC=C1,–,4.88% [at 81.1 µM] (inactive)
OCC(CO)N[C@H]1C[C@](O)(CO)[C@@H](O)[C@H](O)[C@H]1O,–,13.9% (inactive)
Cc1ccc(-c2cc(C(F)(F)F)nn2-c2ccc(S(N)(=O)=O)cc2)cc1,54.9 µM (active),–
CCN(CC)c1ccc2c(C)cc(=O)oc2c1,inactive,–
